# Screens as filed in PubChem.
# Compounds with a hit are over-represented: about 5.8% of the library has one in this group of screens.
# SW480 rerep – inducers of DNA re-replication in SW480 colon cancer cells | 340,000 tested, 1.8% active | SW480 DNA re-replication, Hoechst DNA content imaging, 48 h | AID 624297 | Potency, µM (titrated, usually from 46.1 µM), inactives show at the top dose re-replication activation, usual class: activators; note: % of control where 0% means no effect; nearly all actives have a fitted effect of over 55% in size
#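 Compounds, transferred as 23 nL by pin tool, were incubated with cells for 48 hr; DNA content per nucleus was then quantified by Hoechst staining and fluorescence plate imaging.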
# PINK1 expr mod – changes PINK1 expression; PINK1 immunofluorescence, high-content cytometry, 24 h; 410,000 tested, 0.2% active; AID 624263; Potency, µM (series often up to 76.6 µM), for the others: top-dose activation (PINK1 increase), most hits filed as activators; active = well fitted activation curve with a large enough effect; inconclusive = small, poorly fitted or top-dose-only effect; cell line not stated here; note: % of control where 0% means no effect; nearly all actives have a fitted effect of over 65% in size
#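 Stable cell line, 250 cells/well, 12 h attachment; compounds pinned at 5 concentrations, 24 h; CCCP control. Fixed with nuclear dye, primary antibodies 12 h at 10 degrees C, secondary plus cell stain; laser-scanning cytometer read.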
# MCF10A rereplic – induces DNA re-replication in MCF 10a normal breast cells; MCF 10A DNA re-replication, Hoechst nuclear intensity, 48 h; 350,000 tested, 2.9% active; Potency, µM (top dose mostly 46.1 µM), for the others: at the highest dose activity, positive = re-replication, hits mostly activators; note: % of control where 0% means no effect; nearly all actives have a fitted effect of over 50% in size
# ALOX12 inh – blocks human arachidonate 12S-lipoxygenase. P18054. purified 12hLO, xylenol orange hydroperoxide absorbance. Potency, µM (highest dose often 108 µM), for the others: top-dose activity change, negative = inhibition, usual class: inhibitors. 580,000 tested, 1.1% active. AID 1671190; note: % is set by controls: 0 for no effect and ±100 for the full control effect
#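 Hydroperoxide product was detected by ferrous iron/xylenol orange as the 573 to 405 nm absorbance ratio. Arachidonic acid at 40 uM (final) was turned over for 30 min at room temperature by 150 nM human 12hLO, pH 7.0 Hepes buffer, after 15 min compound preincubation.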
# KB-V1 MDR tox – kills drug-selected multidrug resistant KB-V1 cells. KB-V1 MDR cells viability, CellTiter-Glo, 72 h. Potency, µM (highest dose often 46.1 µM), usual class: cytotoxic. 400,000 tested, 3.4% active; note: % is set by controls: 0 for no effect and ±100 for the full control effect; nearly all actives have a fitted effect of over 60% in size
#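 KB-V1, DMEM (no phenol red) + 10% FBS; cpd pin-transferred, titration series; 72 h, 37 degrees C; CellTiter-Glo, luminescence. Data normalized, curve-fit.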
# KB-3-1 tox – kills parental KB-3-1 adenocarcinoma cells; KB-3-1 viability, CellTiter-Glo ATP luminescence, 72 h; Potency, µM (titrated, usually from 46.1 µM), hits mostly cytotoxic; 400,000 tested, 1.4% active; AID 1347075; note: % is set by controls: 0 for no effect and ±100 for the full control effect; nearly all actives have a fitted effect of over 60% in size
#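 Parental KB-3-1 adenocarcinoma cells in phenol-red-free DMEM with 10% FBS were pin-treated with compounds at several concentrations, incubated 72 h at 37 °C, and viability read by CellTiter-Glo luminescence; concentration-effect curves were fitted after normalization.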
# An asterisk follows results filed as active; i = inactive; ? = inconclusive; nt = not tested or not shown; [ ] = remark or other dose. Unless noted, calls come from the whole dose curve; as a rule, active = well fitted curve in the direction sought with a large enough effect; inconclusive = small, poorly fitted or top-dose-only effect, or another doubt; inactive = no such curve, though single readings can be large; an effect the other way counts as inactive or inconclusive. Potency is the fitted concentration of half-maximal effect.
SMILES,SW480 rerep,PINK1 expr mod,MCF10A rereplic,ALOX12 inh,KB-V1 MDR tox,KB-3-1 tox
Cc1[nH]c2ccccc2c1/C=C(\C#N)S(=O)(=O)c1ccccc1,-1.0%,2.1%[38.3 µM],2.7%,-17.7%,i,i
CN(CCC#N)c1ccc(C=C(C#N)c2cccc(C(F)(F)F)c2)cc1,nt,2.0%,nt,nt,i,?
CCOc1ccc(N(C(=O)c2snc(C(N)=O)c2N)C(CC)C(=O)NC2CCCC2)cc1 (stereo unspecified),23.1µM*,4.2%,0.5%,-12.8%,i,i
CCOC(=O)C(NC(=O)c1cccc(C(F)(F)F)c1)(OCc1ccccc1)C(F)(F)F (stereo unspecified),nt,nt,nt,31.7%,nt,nt
O=C(CC(c1ccc(Cl)cc1)c1c[nH]c2ccc([N+](=O)[O-])cc12)N1CCOCC1 (stereo unspecified),nt,nt,nt,8.91µM*,nt,nt
Cc1nc2nc3ccn(CCN(C)C)c(=O)c3c(-c3ccccc3)n2n1,nt,nt,nt,-21.0%,nt,nt
O=S(=O)(c1cccs1)N1CCN(Cc2nc3ccccc3s2)CC1,6.1%,-1.7%,4.7%,8.0%,23.1µM*,i
CCc1ccccc1N(C(=O)c1cccs1)C1C=CS(=O)(=O)C1 (stereo unspecified),?,-5.5%[38.3 µM],2.59µM*,-1.1%,i,i
CCOc1ccc(-c2cc(C(=O)OC)nc3c2c(=O)n(C)c(=O)n3C)cc1,?,1.4%,23.1µM*,-27.4%,i,i
CCc1ccc(NS(=O)(=O)c2ccc(OC)c(C)c2)cc1,5.7%,1.1%[38.3 µM],?,-8.8%,18.4µM*,i
CC(OC(=O)c1ccc2ccccc2c1)C(=O)N(C)Cc1ccccc1 (stereo unspecified),?,-0.1%,?,?,i,i
Cc1ccc(Nc2nc(CSc3nnnn3-c3ccccc3)cs2)cc1,2.8%,4.2%,7.9%,-2.7%,14.6µM*,?
CS(=O)(=O)N(CC(=O)NCCc1ccccc1)c1cccc([N+](=O)[O-])c1,-33.9%,1.5%,0.651µM*,6.3%,i,i
CC(C)(C)S(=O)(=O)c1cnc2c(-c3ccc(Cl)cc3)cnn2c1N,-13.5%,10.2%,14.4%,12.1%,i,?
COc1ccc(CN2C(=O)CSCC2=O)cc1OC,-32.1%,1.5%,-0.3%,10.7%,?,i
CCN1C(=O)/C(=C\N2CCN(c3ccc(F)cc3)CC2)SC1=S,-3.9%,21.5%[38.3 µM],1.2%,-29.3%,2.59µM*,i
O=C1c2ccccc2-c2onc3ccc(Oc4ccccc4)c1c23,8.8%,-2.6%,?,-2.5%,23.1µM*,?
CC(C)C(=O)Nc1cccc(C(=O)OCC(=O)c2ccc(Cl)cc2Cl)c1,2.9%,?,10.0%,?,14.6µM*,i
Cn1c(CCCOc2ccc(Cl)cc2Cl)nnc1SCC(=O)Nc1ccc(F)c(Cl)c1,11.5%,8.6%,23.1µM*,-15.7%,i,i
O=C(N/N=C/c1ccc2c(c1)OCO2)c1ccc(COCC(F)(F)C(F)F)cc1,6.51µM*,6.8%,?,nt,i,8.2µM*
Cc1ccc(-c2nnc(CSc3nnc(COc4ccccc4)n3-c3ccccc3)o2)cc1,11.5%,-1.0%,11.6µM*,0.0%,i,i
CC1CCN(c2oc(-c3ccc([N+](=O)[O-])cc3)nc2C#N)CC1,nt,nt,nt,19.0%,nt,nt
COc1ccccc1CNS(=O)(=O)c1cc(CN2C(=O)c3cccnc3C2=O)ccc1OC,-20.9%,0.3%,27.9%,35.5µM*,?,i
COc1ccc(-n2cc(-c3ccccc3)c3c(N4CC(C)OC(C)C4)ncnc32)cc1 (stereo unspecified),14.5%,2.0%,23.1µM*,0.8%,?,i
Cc1oc(-c2ccccc2)nc1CC(=O)NC1CCN(CC(N)=O)CC1,nt,nt,nt,0.7%,nt,nt
CCCOc1ccc(C2C(C(=O)OC)=CN(CCOC)C=C2C(=O)OC)cc1,-0.7%[9.22 µM],2.5%,5.6%,0.7%,i,i
CCOC(=O)Cc1csc(NC(=O)c2ccc(Br)cc2)n1,-12.7%,2.3%,3.0%,-11.8%,i,i
